Common to all, as to design: scale not given: direction of the effect not stated beside the values
The target of test [1] is Protein translocase subunit SecA (Escherichia coli (strain K12)) (UniProt P10408). Nature of the test: Assay to Identify E. coli SecA ATPase Inhibitors. It is filed as functional. To be noted: 30 µM.
Test [2] has as its target T1, Ubiquitin-activating enzyme e1, putative (Leishmania donovani (strain BPK282A1)) (UniProt E9BSI1).
T1 sequence (whole entry): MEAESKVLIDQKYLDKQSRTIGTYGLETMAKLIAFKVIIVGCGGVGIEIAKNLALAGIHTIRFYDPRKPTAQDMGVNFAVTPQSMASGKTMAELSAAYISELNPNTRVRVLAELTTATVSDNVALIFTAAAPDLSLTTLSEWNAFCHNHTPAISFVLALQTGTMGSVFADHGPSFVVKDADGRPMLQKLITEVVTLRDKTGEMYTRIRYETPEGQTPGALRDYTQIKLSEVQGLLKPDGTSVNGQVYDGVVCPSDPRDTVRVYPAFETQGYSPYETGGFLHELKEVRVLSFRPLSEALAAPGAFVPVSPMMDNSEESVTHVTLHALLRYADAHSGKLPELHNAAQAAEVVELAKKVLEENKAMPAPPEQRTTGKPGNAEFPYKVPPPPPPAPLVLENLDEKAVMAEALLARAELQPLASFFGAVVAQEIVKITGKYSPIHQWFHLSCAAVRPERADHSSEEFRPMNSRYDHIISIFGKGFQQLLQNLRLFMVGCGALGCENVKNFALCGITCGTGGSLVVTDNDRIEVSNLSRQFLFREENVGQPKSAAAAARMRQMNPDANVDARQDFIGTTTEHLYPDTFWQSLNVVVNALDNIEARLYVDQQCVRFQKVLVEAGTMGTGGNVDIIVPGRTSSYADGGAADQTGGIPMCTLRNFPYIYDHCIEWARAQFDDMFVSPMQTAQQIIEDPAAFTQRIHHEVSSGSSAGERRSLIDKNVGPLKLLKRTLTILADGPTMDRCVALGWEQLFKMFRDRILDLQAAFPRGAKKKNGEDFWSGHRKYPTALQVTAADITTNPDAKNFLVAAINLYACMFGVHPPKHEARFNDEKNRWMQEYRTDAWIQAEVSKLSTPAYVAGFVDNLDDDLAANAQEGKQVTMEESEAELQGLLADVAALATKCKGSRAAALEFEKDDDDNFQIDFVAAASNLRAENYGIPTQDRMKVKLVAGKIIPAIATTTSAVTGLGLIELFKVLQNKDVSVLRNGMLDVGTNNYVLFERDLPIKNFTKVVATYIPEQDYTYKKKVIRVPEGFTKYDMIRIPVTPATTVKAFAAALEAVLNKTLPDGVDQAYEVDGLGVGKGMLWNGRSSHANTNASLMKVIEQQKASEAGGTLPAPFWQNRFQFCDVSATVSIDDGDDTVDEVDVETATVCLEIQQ
Briefly: Leishmania donovani Ubiquitin Activating Enzyme (LdE1). Conditions: 30 µM. In kind it is functional.

For test [3], the target named is AMP-activated protein kinase, AMPK (Homo sapiens) (UniProt P54646+O43741+P54619+Q9UGJ0+Q9Y478+Q13131+Q9UGI9). Nature of the test: AMP-dependent Kinase enzyme assay. An in vitro enzyme assay that detects ADP turnover that is directly proportional to AMPK activity. This uses naive AMPK that is activated during the assay with MK-8722. To be noted: 30 µM. In kind it is functional.

Test [4] deals with Sialic acid-binding Ig-like lectin 9 (Homo sapiens) (UniProt Q9Y336). Nature of the test: Hs-Siglec9 ALPHAscreen SOP 20170721. Conditions: 10 µM.
The test system of test [5] is Trypanosoma cruzi. Nature of the test: Trypanosoma cruzi phosphomannomutase and mannose-1-phosphate guanylyltransferase assay. Conditions: 10 µM. It is filed as functional.
The target in test [6] is T2, Arginase-2, mitochondrial (Homo sapiens) (UniProt P78540).
T2 sequence (whole entry): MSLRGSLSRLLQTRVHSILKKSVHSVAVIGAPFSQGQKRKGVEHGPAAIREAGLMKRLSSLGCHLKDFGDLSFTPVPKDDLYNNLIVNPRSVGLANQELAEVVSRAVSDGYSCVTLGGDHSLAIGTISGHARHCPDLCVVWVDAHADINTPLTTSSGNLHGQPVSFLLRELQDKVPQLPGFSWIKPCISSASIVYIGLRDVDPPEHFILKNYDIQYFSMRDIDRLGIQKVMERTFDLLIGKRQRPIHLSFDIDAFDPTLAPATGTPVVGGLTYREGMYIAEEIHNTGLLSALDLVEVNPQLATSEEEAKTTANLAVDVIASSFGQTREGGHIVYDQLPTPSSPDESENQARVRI
Nature of the test: in vitro enzyme assay to detect the production of urea directly proportional to the activity of Arginase II. Note: in the data most compounds retested in dose-response had high values. In kind it is functional. To be noted: 33.3 µM.

The target in test [7] is T3, Proteasome subunit beta (Trypanosoma cruzi) (UniProt O96673).
T3 sequence (whole entry): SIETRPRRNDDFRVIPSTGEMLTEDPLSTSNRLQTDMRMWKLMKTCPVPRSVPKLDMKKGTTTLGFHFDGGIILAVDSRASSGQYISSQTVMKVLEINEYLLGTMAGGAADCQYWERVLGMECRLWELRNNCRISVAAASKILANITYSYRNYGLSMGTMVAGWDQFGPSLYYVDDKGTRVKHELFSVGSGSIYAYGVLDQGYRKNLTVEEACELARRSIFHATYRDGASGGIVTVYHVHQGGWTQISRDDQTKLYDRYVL
Briefly: Trypanosoma cruzi proteasome chymotrypsin-like activity (TcProtChymo) assay. Note: in the data most compounds retested in dose-response had high values. In kind it is functional. Conditions: 9.37 µM.

The species named for test [8] is Homo sapiens. Nature of the test: To identify inhibition of the IFN signalling (Jak-Stat) pathway via expression of an eGFP reporter gene under the control of an IFN-stimulated response element (ISRE) containing MxA promoter. Conditions: 30 µM. It is filed as functional. For orientation: Reporter assays use an easily measured gene product as a stand-in for the process of interest.

Test [9] concerns the target T4, Tyrosyl-tRNA synthetase, putative (Trypanosoma cruzi (strain CL Brener)) (UniProt Q4DSP6).
T4 sequence (whole entry): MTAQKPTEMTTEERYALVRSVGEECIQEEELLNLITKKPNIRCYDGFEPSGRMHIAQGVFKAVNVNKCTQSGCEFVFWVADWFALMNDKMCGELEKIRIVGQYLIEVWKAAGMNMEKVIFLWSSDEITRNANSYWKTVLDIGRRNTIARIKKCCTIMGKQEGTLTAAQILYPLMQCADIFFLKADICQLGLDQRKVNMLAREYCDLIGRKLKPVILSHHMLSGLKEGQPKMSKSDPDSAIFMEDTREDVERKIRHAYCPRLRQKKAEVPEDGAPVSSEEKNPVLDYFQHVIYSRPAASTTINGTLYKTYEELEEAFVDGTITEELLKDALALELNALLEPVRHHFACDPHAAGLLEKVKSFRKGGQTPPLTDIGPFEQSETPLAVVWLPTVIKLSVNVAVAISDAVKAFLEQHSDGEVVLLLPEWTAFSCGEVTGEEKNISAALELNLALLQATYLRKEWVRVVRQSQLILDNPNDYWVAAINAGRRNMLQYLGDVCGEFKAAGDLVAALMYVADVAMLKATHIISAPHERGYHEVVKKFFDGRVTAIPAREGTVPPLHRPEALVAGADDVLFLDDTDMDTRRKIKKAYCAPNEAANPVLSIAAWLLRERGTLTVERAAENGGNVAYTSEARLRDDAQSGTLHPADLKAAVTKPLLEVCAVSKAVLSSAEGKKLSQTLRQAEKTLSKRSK
Briefly: Trypanosoma cruzi tyrosyl tRNA synthetase (TcYRS) _High Tyrosine SOP. Note: in the data most compounds retested in dose-response had high values. In kind it is functional. To be noted: 30 µM.

Test [10] addresses T4, Tyrosyl-tRNA synthetase, putative (Trypanosoma cruzi (strain CL Brener)). Nature of the test: Trypanosoma cruzi tyrosyl tRNA synthetase (TcYRS) SOP. Conditions: 30 µM. It is filed as functional.
In test [11] the target is Chromo domain-containing protein 1 (Saccharomyces cerevisiae (strain ATCC 204508 / S288c) (Baker's yeast)) (UniProt P32657). Briefly: ScCHD-1 Enzyme Inhibition Assay. Note: in the data most compounds retested in dose-response had high values. It is filed as functional. Conditions: 30 µM.

For some assays here: Potency and affinity values are given separately.

Chain of Protein translocase subunit SecA (Escherichia coli (strain K12)) (P10408 whole entry): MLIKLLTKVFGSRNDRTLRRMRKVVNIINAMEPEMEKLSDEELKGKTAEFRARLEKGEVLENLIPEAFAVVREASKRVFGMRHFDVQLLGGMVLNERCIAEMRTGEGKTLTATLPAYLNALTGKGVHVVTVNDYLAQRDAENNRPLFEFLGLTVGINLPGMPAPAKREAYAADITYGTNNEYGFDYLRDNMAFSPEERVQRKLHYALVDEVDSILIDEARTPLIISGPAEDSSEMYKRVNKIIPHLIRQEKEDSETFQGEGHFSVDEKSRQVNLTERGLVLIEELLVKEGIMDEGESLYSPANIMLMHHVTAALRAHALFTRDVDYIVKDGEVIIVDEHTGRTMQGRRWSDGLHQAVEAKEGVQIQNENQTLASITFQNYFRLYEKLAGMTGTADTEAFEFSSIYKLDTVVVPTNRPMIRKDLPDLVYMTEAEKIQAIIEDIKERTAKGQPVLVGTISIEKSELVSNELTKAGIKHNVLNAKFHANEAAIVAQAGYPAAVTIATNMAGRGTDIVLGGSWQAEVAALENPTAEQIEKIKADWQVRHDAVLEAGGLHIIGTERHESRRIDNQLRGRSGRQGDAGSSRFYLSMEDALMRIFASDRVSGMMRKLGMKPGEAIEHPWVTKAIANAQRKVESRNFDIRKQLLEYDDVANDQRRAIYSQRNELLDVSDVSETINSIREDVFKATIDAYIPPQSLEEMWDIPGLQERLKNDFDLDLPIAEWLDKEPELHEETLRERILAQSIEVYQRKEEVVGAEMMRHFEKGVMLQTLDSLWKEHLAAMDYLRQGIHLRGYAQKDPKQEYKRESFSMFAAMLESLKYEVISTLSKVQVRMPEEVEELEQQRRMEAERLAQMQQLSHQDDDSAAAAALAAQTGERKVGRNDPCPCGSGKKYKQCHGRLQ
Chain of Chromo domain-containing protein 1 (Saccharomyces cerevisiae (strain ATCC 204508 / S288c) (Baker's yeast)) (P32657 whole entry, the tested form may be a part): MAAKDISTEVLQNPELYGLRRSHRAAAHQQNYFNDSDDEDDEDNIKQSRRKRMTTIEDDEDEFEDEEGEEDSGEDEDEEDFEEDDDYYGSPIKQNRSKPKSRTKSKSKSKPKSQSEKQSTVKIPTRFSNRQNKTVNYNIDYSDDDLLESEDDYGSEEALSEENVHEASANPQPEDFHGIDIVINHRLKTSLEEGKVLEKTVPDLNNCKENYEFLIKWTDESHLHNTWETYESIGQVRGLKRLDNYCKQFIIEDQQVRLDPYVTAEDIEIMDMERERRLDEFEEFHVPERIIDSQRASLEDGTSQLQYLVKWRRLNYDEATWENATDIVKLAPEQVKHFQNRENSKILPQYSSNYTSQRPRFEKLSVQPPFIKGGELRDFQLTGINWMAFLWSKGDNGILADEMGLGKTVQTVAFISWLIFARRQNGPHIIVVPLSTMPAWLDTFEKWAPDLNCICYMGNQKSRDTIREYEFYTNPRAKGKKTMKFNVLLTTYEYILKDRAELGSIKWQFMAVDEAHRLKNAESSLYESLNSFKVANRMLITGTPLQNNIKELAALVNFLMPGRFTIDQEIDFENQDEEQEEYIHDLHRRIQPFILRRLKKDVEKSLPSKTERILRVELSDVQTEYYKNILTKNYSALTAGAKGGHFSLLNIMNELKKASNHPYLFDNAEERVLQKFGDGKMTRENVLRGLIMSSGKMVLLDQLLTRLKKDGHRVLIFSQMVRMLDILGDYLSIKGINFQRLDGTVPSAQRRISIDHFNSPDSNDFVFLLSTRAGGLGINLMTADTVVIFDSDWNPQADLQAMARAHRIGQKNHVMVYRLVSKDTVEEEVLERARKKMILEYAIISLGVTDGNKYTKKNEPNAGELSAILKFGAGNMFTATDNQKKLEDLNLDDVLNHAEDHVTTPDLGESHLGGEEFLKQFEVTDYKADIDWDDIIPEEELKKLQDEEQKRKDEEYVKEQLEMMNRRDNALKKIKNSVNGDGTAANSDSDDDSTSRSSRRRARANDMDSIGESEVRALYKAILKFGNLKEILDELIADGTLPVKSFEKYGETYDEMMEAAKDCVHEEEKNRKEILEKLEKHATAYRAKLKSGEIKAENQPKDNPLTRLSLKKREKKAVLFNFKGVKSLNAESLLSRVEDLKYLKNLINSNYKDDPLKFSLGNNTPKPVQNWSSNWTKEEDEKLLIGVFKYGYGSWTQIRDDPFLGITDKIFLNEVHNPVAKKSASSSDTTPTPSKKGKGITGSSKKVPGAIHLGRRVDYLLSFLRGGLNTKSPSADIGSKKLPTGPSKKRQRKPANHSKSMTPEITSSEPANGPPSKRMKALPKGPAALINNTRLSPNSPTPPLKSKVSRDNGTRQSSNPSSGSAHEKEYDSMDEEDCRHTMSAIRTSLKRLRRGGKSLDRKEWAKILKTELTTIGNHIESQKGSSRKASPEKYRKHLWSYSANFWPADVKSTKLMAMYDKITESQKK
Chain of Sialic acid-binding Ig-like lectin 9 (Homo sapiens) (Q9Y336 whole entry): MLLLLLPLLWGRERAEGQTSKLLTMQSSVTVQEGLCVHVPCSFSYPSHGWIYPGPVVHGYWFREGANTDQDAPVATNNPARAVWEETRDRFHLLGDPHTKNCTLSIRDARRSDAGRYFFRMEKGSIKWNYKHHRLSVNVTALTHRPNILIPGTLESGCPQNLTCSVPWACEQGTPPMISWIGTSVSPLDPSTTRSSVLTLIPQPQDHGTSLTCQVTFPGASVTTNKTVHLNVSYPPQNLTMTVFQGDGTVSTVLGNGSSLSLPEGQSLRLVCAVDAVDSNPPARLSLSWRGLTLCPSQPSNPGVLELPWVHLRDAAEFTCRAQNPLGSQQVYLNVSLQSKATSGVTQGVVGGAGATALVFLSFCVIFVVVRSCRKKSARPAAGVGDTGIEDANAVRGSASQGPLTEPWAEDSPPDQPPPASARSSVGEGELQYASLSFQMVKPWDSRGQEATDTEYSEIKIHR

Take `CC(C)c1nnc2n1CCN(Cc1csc(CC(=O)N(C)C)n1)C2`: the Percent Effect in [1] is 2.63%; in [2], 18.4%; in test [3], 10.8%; in [4], 3.17%; in test [5], -4.7%; in [6], -4.6%. Also, the Percent Effect was 11.5% in test [7]; 34.2% in test [8]; -0.49% in test [9]; 7.32% in test [10]; -15% in test [11].

Take `CCN1C[C@H]2CCN(C(=O)NC3CCCC3)CC[C@H]2S1(=O)=O`: the Percent Effect in test [1] is 2.4%; in test [2], 14.7%; in [3], 2.73%; in [4], -7.67%; in [5], -3.54%; in [6], -5.81%. Also, the Percent Effect was 15.5% in test [7]; 2.2% in [8]; 1.06% in [9]; 5.13% in test [10]; -7.62% in test [11].

For the compound `COCCNC(=O)[C@H]1C[C@@H]2CCN(c3nncs3)C[C@H]2O1`, the Percent Effect in [1] was -0.719%; in test [2], -8.11%; in test [3] it was 6.18%; in test [4], -4.67%; in test [5], -1.37%; in test [6] it was 1.67%. Further, the Percent Effect in test [7] was -0.254%; in test [8], 7%; in [9], 5.94%; in [10], 6.1%; in test [11], 1.42%.

As for `Cc1nc(CN2C(=O)C[C@H]3[C@H]2CCN3C2CCOCC2)cs1`, the Percent Effect in [1] was -2.26%; in [2], 11%; in test [3], -0.758%; in [4], 4.06%; in test [5] it was 0.595%; in test [6] it was -2%. Also, the Percent Effect is 8.3% in test [7]; -4.37% in test [8]; 3.12% in [9]; 11.1% in [10]; -3.21% in [11].

`Cc1cnc(CN(C)C2CCN(CC(=O)N(C)c3nccs3)C2)o1` (stereo not given): the Percent Effect is 2.75% in test [1]; 17.7% in test [2]; 3.25% in test [3]; -2.38% in test [4]; -8.4% in test [5]; 0.76% in test [6]. The Percent Effect in test [7] was 13.2%; in [8], 40.8%; in test [9], 1.48%; in test [10], -3.8%; in test [11] it was -6.37%.

Turning to `CCC(=O)NCC(=O)NCc1cc(Br)ccc1OC(F)F`, the Percent Effect was -3.84% in [1]; 18.7% in [2]; -6.58% in test [3]; 53.5% in test [4]; 3.41% in test [5]; 18.8% in test [6]. For the same compound, the Percent Effect is 7.15% in test [7]; -3.97% in test [8]; 7.1% in test [9]; 18.5% in test [10]; -8.96% in test [11].

Consider `CC(C)CCOCCNC(=O)Nc1cc(C(F)(F)F)c[nH]c1=O`, for which the Percent Effect in test [1] is -7.54%; in test [2] it was 8.11%; in test [3], 3.62%; in [4], 2.66%; in [5] it was -0.464%; in test [6], -0.924%. Moreover, the Percent Effect in test [7] came out at 1.62%; in test [8] it was 6.69%; in test [9], 6.93%; in [10] it was 13.4%; in [11], 7.34%.

As for `COc1ccc(C2CCCN2C(=O)c2cc3c([nH]c2=O)CCC3)cc1` (stereo not given), the Percent Effect in [1] was -6.57%; in test [2], 5.41%; in [3], 2.86%; in test [4] it was -3.27%; in [5], -2.73%; in test [6], 4.58%. The Percent Effect in test [7] was 17.5%; in [8], -1.92%; in test [9], 11.9%; in test [10], 8.54%; in test [11], -6.14%.

As to `O=C(NC1CCS(=O)(=O)C1)c1sccc1-c1ccc(F)cc1` (stereo not given), the Percent Effect in [1] is -6.43%; in [2], 5.41%; in test [3], 2.1%; in test [4], -6.95%; in [5], -4.4%; in test [6], -0.248%. For the same compound, the Percent Effect in [7] is 8.15%; in test [8], -15.8%; in test [9] it was 0%; in test [10], 6.17%; in [11] it was 11.7%.

Consider `Cc1csc(N2CCN(C(=O)Cc3ccc(C)s3)CC2)n1`, for which the Percent Effect in test [1] was -4.68%; in test [2], 10.8%; in test [3], -9.36%; in test [4], 4.82%; in [5], -6.89%; in [6], -5.61%. The Percent Effect was 25.2% in [7]; 15.8% in test [8]; 12.3% in test [9]; 11.1% in [10]; 1.36% in [11].

For the origin of these results see ChEMBL document CHEMBL3988442, “University of Dundee, Small-Polar-MMV Screening Library” (2021).
